Test results taken from PubChem BioAssay AID493073 (Broad Institute, 2011).
In all, about 1,200 compounds went through this assay and about 810 (68%) were called active. The rule behind the calls is not given here. So high a share suggests a set chosen from earlier hits. Only a sample is shown. Results with a measured potency or affinity are listed apart.

Assay: reducers of TRPM1 reporter luminescence, concentration series – cell-based, SK-MEL-5, cherry-picked, set 3, MITF inhibitor project, dose response (AID 493073)
Conditions: SK-MEL-5 TRPM1 promoter luciferase, 24 h; series mostly up to 35 µM

outcome, inactive:
COc1ccc(-c2noc(-c3cccs3)n2)cc1OC
CCc1nc2oc3ccc(C)cc3c(=O)c2cc1C(=O)OC
CCOc1ccc2nc(NC(=O)Cc3cccs3)sc2c1
Cc1[nH]nc(Nc2ccc(Br)cc2)c1[N+](=O)[O-]
CS/C(N)=N/N=C/c1ccc2c(c1)OCO2
COc1cccc(/C=N/Nc2nc3ccccc3[nH]2)c1OC
COc1ccccc1N1CCN(/N=C\c2ccccc2)CC1
COC(=O)c1ccc(/C=N/Nc2nc(C)c(C)s2)cc1
CC(C)c1ccc(C(=O)Nc2cccnc2)cc1
O=C(CSc1nc2ccccc2[nH]1)c1ccc2c(c1)OCO2
O=C(Nc1ccc(Br)cc1)c1ccc2c(c1)OCO2
CCOc1ccc2cc(C#N)c(SCC(=O)OC)nc2c1
CC(=O)Nc1ccc(-c2nc3ccccc3o2)cc1
Cc1occc1C(=O)N/N=C/c1ccc(OCc2ccccc2)cc1
CCc1nc2oc3ccccc3c(=O)c2cc1C(=O)OC
Cc1nc(-c2ccccn2)sc1C(=O)Nc1ccc(F)cc1F
COc1ccc(-c2csc(Nc3ccccn3)n2)cc1OC
COCn1c(COc2ccccc2)nc2ccccc21
Cc1ccc(-n2cc(CNCCCn3cccn3)c(-c3cccc(C)c3)n2)cc1
Cc1oc(=O)c(NC(=O)c2ccccc2)cc1C(=O)c1ccccc1
CN(C)c1ccc(/C=N/N2CCN(c3ccccn3)CC2)cc1
CN(C)c1ccc(NC(=O)Nc2ccc3c(c2)nnn3C)cc1
CN(C)c1ccc(CNc2ccccn2)cc1
CC(C)OC(=O)CSc1nc2cc3c(cc2cc1C#N)OCO3
O=C(Nc1ccc(N2CCOCC2)c(Cl)c1)c1cccc(F)c1
Cc1ccc(N2C(=O)c3ccc(N)cc3C2=O)cc1C
Oc1ccc(-c2nnc(SCC3CCCCC3)o2)cc1
COc1ccc(C[C@H]2CN3C(=NC[C@@H]3C(C)C)N2CCNC(=O)c2ccc(C)c(Br)c2)cc1
CCN1CCN(CCCNC(=O)c2ccc3c(Cl)c4c(nc3c2)CCCC4)CC1
COc1ccc(/C=C2\Sc3ccc(C(=O)NCCN4CCCCCC4)cc3N(C)C2=O)cc1
CCCC1=Nc2cc(C(=O)NCCN3CCCC3)ccc2Sc2ccccc21
Cc1ccc(-c2noc(-c3ccno3)n2)cc1
O=C(NCc1ccc2c(c1)OCO2)c1cc(=O)[nH]c2ccccc12
Cc1ccc2[nH]c(=O)c(CN(CCCN(C)C)C(=O)Nc3cccc(Cl)c3)cc2c1
Nc1c(N(CCC2=CCCCC2)C(=O)COc2ccc(F)cc2)c(=O)[nH]c(=O)n1Cc1ccccc1
O=C(NCc1csc(-c2cccs2)n1)C1CCC1
CCOc1ccc(NC(=O)c2ccc3snnc3c2)cc1
O=C(Nc1ccc(Cl)cc1)OCc1ccccn1
O=C(Nc1ccc2c(c1)OCCO2)c1ccoc1
O=C(Nc1ccc2c(c1)OCCO2)c1cccc(Cl)c1Cl
O=C1CN(c2ccccc2)C(=S)N1C(=O)c1ccccc1
COc1ccc(NC(=O)c2cc(F)cc(F)c2)cc1Cl
O=[N+]([O-])c1ccc(N/N=C/C=C/c2ccco2)cc1
CCN(CC)CC(=O)Nc1scc2c1c(=O)oc1ccccc12
Fc1ccc(-c2nnc(-c3ccc(F)cc3)o2)cc1
CCOC(=O)c1ccc(NC(=O)Cc2cccs2)cc1
CCc1ccc(Nc2nc(C)cc(C)n2)cc1
O=C(N/N=C/C(Cl)=C\c1ccccc1)c1cccs1
C/C(=C\c1ccccc1)C(=O)Nc1ccc(Cl)cn1
Brc1cccc(/C=N/Nc2nn[nH]n2)c1
Cc1ccc2cc(NC(=O)Cc3ccccc3)ccc2n1
CN(c1cccc(NC(=O)COc2ccc(Cl)cc2Cl)c1)S(C)(=O)=O
O=C(Nc1ccccc1)O/N=C/c1ccc(F)cc1
O=C(N/N=C/c1ccccc1)c1ccco1
O=C(C[n+]1cc(-c2ccc(F)cc2)n2c1CCC2)c1cccs1
COc1ccc(C(=O)Nc2ccc3ccccc3c2)cc1OC
COc1cc(-c2nnc(-c3ccco3)o2)ccc1OCc1ccccc1
CCOC(=O)C1(Cc2ccccc2)CCCN(CCCn2cccn2)C1 (stereo unspecified)
CCOc1ccc(-c2nnc(-c3cccs3)o2)cc1OCC
O=C(COc1ccc2c(c1)CCC2)N1CCc2ccccc21
O=C(Nc1ccccc1Cl)c1cc(=O)c2ccccc2o1
Oc1cc(NCc2cccnc2)ccc1-c1nc2ccccc2o1
Cc1ccc2nc(-c3cccnc3)oc2c1
CC(C)c1ccc(CNc2ncccn2)cc1
COCc1nc(-c2ccc(-c3ccccc3)nc2OC)no1
COc1cc(CN2CCC(Cc3ccccc3)CC2)cc(OC)c1OC
COc1ccc(S(=O)NC2CCCCC2)c(OC)c1C (stereo unspecified)
O=C(CCCCC(=O)NN=Cc1ccccc1O)NN=Cc1ccccc1O
CC(C)C(NC(=O)OCc1ccccc1)C(=O)OCC(=O)N1CCCCC1 (stereo unspecified)
Cc1ccc2c(COC(=O)c3n[nH]c4ccccc34)cc(=O)oc2c1
N#Cc1ccc(-c2cccnc2)nc1SCC(=O)c1ccccc1
CS(=O)(=O)c1ncc(Cl)c(C(=O)Nc2ccc3ccccc3c2)n1
O=C(CCCCl)NC(=S)Nc1ccc(N2CCOCC2)cc1
CCNc1nc(N)c(C(=O)c2ccc(Cl)s2)s1
COc1ccc(-c2nc(-c3ccncc3)no2)cc1OC
c1ccc(OCc2nn3c(-c4ccccn4)nnc3s2)cc1
COc1cccc(/C=N/NC(=O)CN2CC(c3ccccc3)CC2=O)c1OC (stereo unspecified)
Cc1cc(/C=C(\C#N)C(=O)O)c(C)n1CC(C)C
CSCCNC(=O)c1ccc2nc(Cc3ccccc3F)oc2c1
Cc1nc2ccc(NC(=O)c3ccco3)cc2nc1C
O=C(Nc1ccc2nc(-c3ccccc3)[nH]c2c1)c1ccco1
Cc1nc(NC(=O)C2CC2)sc1C(=O)Nc1ccccc1Cl
O=C(CSCc1c(F)cccc1F)Nc1ccccc1
CN(C)c1ccc(/C=N\NC(=O)c2cccc3cc[nH]c23)cc1
O=C(CCC1CCCN(C(=O)c2cc3ccccc3o2)C1)NCc1ccc(F)c(F)c1 (stereo unspecified)
CN(C)CCCNc1nc2sc3c(c2c(=O)n1CCc1ccccc1)CCCCC3
CCOC(=O)C1CCCN(C(=O)C2CCN(S(=O)(=O)CC)CC2)C1 (stereo unspecified)
N/C(=N\OC(=O)c1ccc(Cl)cc1Cl)c1ccncc1
CC(C)S(=O)(=O)c1csc(C(=O)Nc2ccc(F)cc2)c1N
C/C(=N\Nc1cc(N2CCOCC2)ncn1)c1ccccc1
Cc1ccc(/C=c2/sc3n(c2=O)CCCN=3)o1
CCCCOc1ccc(-c2ncc([N+](=O)[O-])cn2)cc1
Cc1ccc2oc(=O)n(CCCOc3ccccc3)c2c1
CN(CC(=O)N1CCCCCC1)S(=O)(=O)c1ccccc1
CC1CCN(C(=O)c2cc3ccccc3o2)CC1
Nc1nnc(/C=C/c2ccccc2Cl)s1
CC(=O)c1c(C)[nH]c(C(=O)Nc2ccc(C)c(C)c2)c1C
CC(C)(C)OC(=O)N1CCN(C(=O)c2nc[nH]c2C(=O)N2CCN(c3ccccc3)CC2)CC1
NC(=O)c1ccccc1NC(=O)/C=C/c1cccc(Cl)c1
O=C1N=C(N2CCOCC2)S/C1=C\C=C/c1ccccc1
C=CCN1C(=O)S/C(=C\c2ccc(N3CCOCC3)cc2C)C1=O
O=Cc1ccc(N2Cc3ccccc3C2)cc1
Cc1cc(Cl)ccc1OCCCC(=O)N1CCOCC1
CC(C)(C)N=Cc1cc(-c2ccccc2)sc1O
CCOC(=O)c1cnc2c(ccc3ccccc32)c1N
c1ccc(-n2ncc3c(NCc4cccs4)ncnc32)cc1
COCC(C)Nc1ncnc2c1cnn2-c1ccc(Cl)cc1 (stereo unspecified)
CCCCN=C(C)c1c(O)c2ccccc2oc1=O
COc1ccccc1-c1nc(-c2ccc(C)nc2OC)no1
COc1ccccc1-c1nnc(-c2ccc(C)cc2)o1
CCCCOC(=O)c1[nH]c(C)c(C(=O)OC)c1C
CCOC(=O)c1cc2sccc2n1CC(=O)N1c2ccccc2CC1C (stereo unspecified)
CCN(C(=O)c1ccco1)c1nc(-c2ccc(OC)cc2)cs1
CS(=O)(=O)c1ccc2nc(NC(=O)c3ccccc3Br)sc2c1
CCCCOc1ccc(-c2nnn(C(C)(C)C(=O)OC)n2)cc1
Cc1ccc(-c2noc(CN3CCCCC3)n2)cc1
COc1ccc(/C=N/N=C2/SCC(=O)N2Cc2ccccc2)cc1
O=[N+]([O-])c1ccccc1OCCCOc1cccc2cccnc12
C=CCOc1ccc(/C=C/C(C)=N\O)cc1
COc1ccc(C(=O)/C=C(\C)Nc2ccc3c(c2)OCO3)cc1
O=C(CSc1ccccn1)c1ccc2c(c1)OCO2
CCOC(=O)C1(Cc2cccc(OC)c2)CCCN(C(=O)CSC)C1 (stereo unspecified)
N#Cc1nc(/C=C/c2ccccc2)oc1NCCCN1CCOCC1
Cc1cc(C(=O)Nc2ccc([N+](=O)[O-])cn2)cs1
Cc1cc(O)ccc1Nc1nc(-c2cccnc2)cs1
CC(=O)c1cccc(Nc2nc(-c3cccnc3)cs2)c1
